Measurements published in PubChem BioAssay (NCI).
This is part of a sample that, as a whole, favours compounds with a hit. Of some 83,000 tested, about 20% had one in any assay.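 A percent growth of 40 corresponds to 60% growth inhibition; 0 means no net growth; -100 means all cells died. Active threshold: below 10.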 Values without a mark were called inactive. The source made the active and inactive calls.

Legend:
Test in all cases: NCI-60 one-dose screen, 48 h (100 = growth as untreated, 0 = no growth, -100 = all killed)
Details in all cases: 10 µM unless noted
[1] = system: DU-145 prostate
[2] = system: K-562 leukemia
[3] = system: MALME-3M melanoma
[4] = system: MDA-MB-231 breast
[5] = system: RXF 393 renal
[6] = system: SF-268 CNS
[7] = system: SF-295 CNS
[8] = system: SF-539 CNS
[9] = system: UACC-257 melanoma
[10] = system: M14 melanoma
[11] = system: HCT-15 colon
[12] = system: HT29 colon
[13] = system: SNB-75 CNS
[14] = system: SNB-19 CNS
[15] = system: U251 CNS
[16] = system: PC-3 prostate
[17] = system: SK-MEL-5 melanoma
[18] = system: UACC-62 melanoma
[19] = system: LOX IMVI melanoma
[20] = system: SK-MEL-28 melanoma

| Compound | growth [1] | growth [2] | growth [3] | growth [4] | growth [5] | growth [6] | growth [7] | growth [8] | growth [9] | growth [10] | growth [11] | growth [12] | growth [13] | growth [14] | growth [15] | growth [16] | growth [17] | growth [18] | growth [19] | growth [20] |
| --- | --- | --- | --- | --- | --- | --- | --- | --- | --- | --- | --- | --- | --- | --- | --- | --- | --- | --- | --- | --- |
| C=C(C)[C@@H]1C/C=C(\COC(=O)[C@H](OC(C)=O)C(NC(=O)c2ccccc2)c2ccccc2)CC[C@H]2O[C@]2(C)CC/C=C(\C)CC1 (stereo not given in full) | 86.6% [5 µM] | 14.7% [5 µM] | 86.3% [5 µM] | 65.2% [5 µM] | 107% [5 µM] | 78.9% [5 µM] | 73.7% [5 µM] | 81.1% [5 µM] | 97.5% [5 µM] | 34.3% [5 µM] | 89% [5 µM] | 62.8% [5 µM] | 57.5% [5 µM] | 80.2% [5 µM] | 71.4% [5 µM] | 32.1% [5 µM] | 71.4% [5 µM] | 62.3% [5 µM] | 72.9% [5 µM] | 77.1% [5 µM] |
| CCCCNc1cc(C(=O)O)cc(S(N)(=O)=O)c1Oc1ccccc1 | 110% | 98.2% | 96.2% | 122% | 91.1% | 105% | 102% | 105% | 105% | 109% | 108% | 112% | 90.4% | 106% | 99.8% |  | 95.3% | 101% | 93.5% | 109% |
| COc1cc(/C=C/C(=O)c2c(C)n([O-])c3cc(C)c(C)cc3[n+]2=O)cc(OC)c1OC | 50.5% | 21.7% | 86% | 67.8% | 54.2% | 79.9% | 71.7% | 80.2% | 100% | 48.7% | 51.7% | 70.6% | 50.5% | 60.5% | 45.8% | 59.6% | 59% | 64% | 51.7% | 72.9% |
| O=[N+]([O-])c1cccc(C2c3ccccc3Oc3ccccc32)c1 | 101% | 65.7% | 101% | 92% | 109% | 102% | 76.9% | 112% | 104% | 110% | 71.1% | 85.1% | 94.4% | 97.1% | 94.7% | 84.2% | 99.4% | 86.1% | 85.8% | 107% |
| O=C(Nc1ccc(-n2cc(-c3ccncc3)c(-c3ccc(O)c(Cl)c3)n2)cc1)Nc1cccc(Cl)c1Cl | 66.4% | 39.6% | 67.4% | 27% | -8.38% (active) | 82% | 37.6% | 18.5% | 90.7% | 46.9% | 43.1% | 1.45% (active) | 72.5% | 71.9% | 39.7% | 29% | 31.2% | 89.5% | 52.8% | 60.3% |
| COc1ccc(Cl)cc1NC(=O)c1cc2c(n1C)-c1nc(NC(=O)C(C)C)sc1CC2 | 83.5% | 79.8% | 99.3% | 30.5% | 101% | 71.2% | 92.5% | -27.9% (active) | 88% | 84.8% | 50.7% | 66.7% | 59.3% | 83.1% | 59.9% | 60.6% | 61% | 83.1% | 93% | 95.1% |
| COc1ccc(Cl)cc1NC(=O)c1cc2c([nH]1)-c1nc(NC(=O)C(C)(C)C)sc1CC2 | 59.9% | 10.6% | 74.1% | 33.1% | 99% | 45.3% | 84.2% | -14.6% (active) | 94.4% | 71.7% | 49.1% | 59.1% | 50.5% | 44% | 9.52% (active) | 61.4% | 55.5% | 81.2% | 53.4% | 94.2% |
| O=C(N/N=C1\SCC(=O)N1c1ccccc1)c1cc(-c2cc3ccccc3o2)nn1-c1ccccc1 | 109% | 90.6% | 94% | 91.9% | 101% | 103% | 104% | 104% | 107% | 110% | 106% | 107% | 101% | 104% | 103% | 86.9% | 101% | 134% | 107% | 110% |
| CC(C)[C@@H]1NC(=O)[C@]2(C)CSC(=N2)c2ccnc(c2)CNC(=O)C[C@@H](/C=C/CCS)OC1=O | 10.5% | 6.95% (active) | 14.6% | 11.5% | -61.7% (active) | 13% | -1.44% (active) | 17.2% | -25% (active) | 8.55% (active) | 52% | 2.76% (active) | 25.8% | 23.6% | -66.6% (active) | 17.7% | -88.2% (active) | -36.7% (active) | -94.9% (active) | 16.6% |
| COC(=O)c1oc2c(C(C)=O)c(OCCN3CCCCC3)ccc2c1C | 117% | 89.4% | 40.9% | 87.2% | 124% | 95.4% | 99.4% | 116% | 112% | 111% | 110% | 133% | 226% | 125% | 105% |  | 102% | 122% | 96.5% | 133% |
| Nc1ccc(S(=O)(=O)Nc2ccnn2-c2ccccc2)cc1 | 118% | 89% | 103% | 102% | 120% | 107% | 102% | 103% | 103% | 109% | 100% | 109% | 106% | 108% | 94.4% | 90.1% | 105% | 107% | 93.2% | 119% |
| NC(=S)NNC1CCCCC1 | 109% | 87.6% | 97.3% | 92.1% | 107% | 97.4% | 96.4% | 96.4% | 80.1% | 98.4% | 99.7% | 94.4% | 91.5% | 101% | 93.6% |  | 95.1% | 95.7% | 97.6% | 111% |
| O=C(Nc1ccc(-n2ccc3c(NC(=O)c4ccccc4)ncnc32)cc1)Nc1cccc(Cl)c1Cl | 1.29% (active) | 12.5% | 2.21% (active) | -9.33% (active) | -76.1% (active) | -26.8% (active) | -47.9% (active) | -10.4% (active) | 12.2% | -6.74% (active) | 9.38% (active) | -40.2% (active) | 3.19% (active) | -3.36% (active) | -80% (active) | -57.5% (active) | 14.9% | 33.4% | -23.9% (active) | -24.2% (active) |
| COc1ccc(C(=O)NC(=O)Nc2ccc3c(c2)NC(=O)/C3=C\c2[nH]c(C)c(C(=O)O)c2C)c(F)c1 | 28.2% | 62.6% | -8% (active) | 63.5% | -21% (active) | 65.4% | 33.1% | 47.8% | 47.2% | 17.6% | 47.8% | 16.5% | 30.4% |  | 32.1% | 40.2% | 28.2% | 38.3% | 52.4% | 57.9% |
| COc1cc(/C=C\c2cc(/C=C\c3ccc(O)c(OC)c3)n(C(=O)CNc3ccccc3OC)n2)ccc1O | 95.3% | 19.4% | 47.9% | 87% | 90.2% | 58.9% | 85.1% | 42% | 85.5% | 35.4% | 56.3% | 109% | 61.6% |  | 53.4% | 64.2% | 44.8% | 79.1% | 40.2% | 70% |
